Data taken from PubChem BioAssay AID1117319 (Southern Research Institute, 2015).
Values joined by “and” are separate entries in the source; they are usually repeats but may differ in a detail not shown here. Identical values can stand only once. Screen size: about 260,000 compounds; about 1,500 (0.58%) were called active. About 5% were inconclusive and are not listed.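 The calls were made as follows: active = inhibition above a set limit at one or more doses, reproduced on every date tested; inconclusive = results disagree between test dates, or hit never tested in dose response; inactive = the rest.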 A selection follows. Potency and affinity values are given separately.

Each molecule was assayed against Virion infectivity factor (Human immunodeficiency virus type 1 group M subtype B (isolate BH10)) + Virion infectivity factor (Human immunodeficiency virus type 1 group M subtype B (isolate BRU/LAI)) + Virion infectivity factor (Human immunodeficiency virus type 1 group M subtype B (isolate PCV12)) + Virion infectivity factor (Human immunodeficiency virus type 1 group M subtype B (isolate HXB2)) + DNA dC->dU-editing enzyme APOBEC-3G (Homo sapiens) (UniProt P69720+P69721+P69722+P69723+Q9HC16) (assay: HIV-1 Vif–A3G interaction blockers – biochemical, TR-FRET, GST-Vif 1-94, biotin-A3G peptide, dose response retest, primary screen (AID 1117319;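 also: Vif residues 1-94 fused to GST binding biotinylated APOBEC3G peptide 110-148; 0% = full assay without inhibitor and 100% = GST in place of GST-Vif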)). Conditions: TR-FRET GST-Vif / biotin-A3G peptide binding; active compounds read high.

inhibition, inactive:
Cc1nnc(-c2cccc(Br)c2)c2cn(-c3ccc(Br)cc3)nc12 -35.9%
CC(C)Oc1cc(NC(=O)CS(=O)(=O)CC(=O)N(C)C)c(Cl)cc1Cl 4.46%
COc1ccccc1CNC(=O)COc1ccc2c(c1)CCC2 -14.6%
O=C(COc1ccc2c(c1)CCC2)NCc1ccccc1 6.52%
COc1cccc(COC(=O)C2CC(=O)N(Cc3ccccc3)C2)c1OC (stereo unspecified) 4.65%
CCOc1ccc(NC(=O)NCCCn2c(C)nc3cc(C)c(C)cc32)cc1 3.24%
Cc1cc2nc(C)n(CCCNC(=O)Nc3ccc(C#N)cc3)c2cc1C -0.77%
CCCCSc1nnc(CCCCCNC(=O)OC(C)(C)C)o1 1.82%
CN(C)S(=O)(=O)c1ccc(C(=O)OCC(=O)Nc2ccc(OC(F)F)cc2)cc1 -3.03%
NNC(=O)CCc1c[nH]c2ccccc12 1.22%
NC(=O)CCc1c[nH]c2ccccc12 14.6%
O=C(NC(=O)c1cccc(F)c1)Nc1nc(-c2ccc(F)cc2)cc(C(F)(F)F)n1 0.6%
Cc1nc([N+](=O)[O-])cn1CC(=O)c1ccc(F)cc1 -8.97%
CCn1c(SCC(=O)N2CCCc3ccccc32)nc2ccccc2c1=O -1.92%
CN(C(=O)c1ccccc1C(=O)OCC(=O)Nc1ccccc1)c1ccccc1 -8.92%
O=C(CCNS(=O)(=O)c1ccc(Br)s1)NCc1ccc2c(c1)OCO2 -6.46%
CCO[C@@H]1OC(C(=O)NCc2ccccc2)=C[C@H](c2coc3ccccc3c2=O)[C@H]1CCCO 6.31%
Cc1ccc(/C=C/C(=O)c2c(C)cc(C)[nH]c2=O)cc1 -2.58%
Cc1cc(C)c(C(=O)/C=C/c2cccs2)c(=O)[nH]1 1.47%
CCn1c(O)c(N=Nc2ccc(Cl)c(C(=O)O)c2)c2ccccc21 16%
O/N=C/c1nc2cc(Cl)ccc2o1 4.03%
CC(=O)N(C1=C(N2CCOCC2)C(=O)c2ccccc2C1=O)c1ccc(C(=O)O)cc1 14.4%
CC(=O)N(C1=C(N)C(=O)c2ccccc2C1=O)c1ccccc1 4.9%
COC(=O)c1[nH]c2c(c1C)C(=O)CC(c1ccc(OC)c(OC)c1)C2 (stereo unspecified) -9.19%
C=CC[C@@H](CC(=O)N[C@H](CO)Cc1ccccc1)C(=O)N[C@@H](COC(=O)[C@@H](CC=C)CC(=O)OC(C)(C)C)Cc1ccccc1 -0.04%
CC1=C(C(=O)Nc2ccc(C)cc2)C(c2ccc(N(C)C)cc2)NC(=O)N1 (stereo unspecified) -2.24% and 24.2%
CC1=C(C(=O)Nc2ccccc2)C(c2ccc(N(C)C)cc2)NC(=O)N1 (stereo unspecified) 8.56%
O=C(NC(C(=O)N/N=C/c1cccc2ccccc12)c1n[nH]c(=O)c2ccccc12)c1ccccc1 (stereo unspecified) 4.11%
O=[N+]([O-])c1ccc(NN=Cc2ccccc2O)nc1 7.07%
O=C(O)Cc1c(O)ccc2ccccc12 3.01%
O=C(O)Cc1ccccc1C(=O)O 0.17%
O=C(N/N=C1\CCCc2ccccc21)c1cccc([N+](=O)[O-])c1 3.37%
COC(=O)CCN(C(=O)c1ccc(N2CCCCC2)c([N+](=O)[O-])c1)c1ccccn1 -7.46%
COc1ccc(C(=O)NNC(=O)c2ccc(C)cc2)cc1S(=O)(=O)N1CCCC1 -1.1%
CCCCCC(=O)N1C[C@H](n2cc(C3CC3)nn2)[C@@H](O)C[C@@H]1c1ccc(C)cc1 -2.78%
COc1ccccc1C(=O)n1nc(-c2ccc(Cl)cc2)nc1N 20.4%
COc1ccc(C(=O)n2nc(-c3ccccc3)nc2N)cc1OC -0.61% and -0.84%
Cc1occc1C(=O)N(C)CC1CCCN(CCc2ccccc2F)C1 (stereo unspecified) 7.6%
O=C1C(=Cc2ccco2)CCC1=Cc1ccco1 -4.11%
O/N=C1\CCCC\C1=C/c1ccccc1 5.14%
COc1ccc2c(c1)CC/C(=C/c1ccco1)C2=O 26.2%
NC(=N\N=Cc1ccco1)/C(N)=N/N=Cc1ccco1 27.4%
O=C1/C(=C/c2ccco2)CCC1C1CCCC1 (stereo unspecified) 25.4%
O=C1/C(=C\c2ccccc2)CCC/C1=C/c1ccccc1 -1.78%
Cc1ccccc1C(=O)NC1CCS(=O)(=O)C1 (stereo unspecified) -1.4%
CCc1ccc(CN(C)Cc2nc(Cc3ccc(OC)c(OC)c3)no2)nc1 -3.31%
COc1ccc(OC)c(NC(=O)CCN2CCN(c3ccccc3F)CC2)c1 25.7%
Nc1nc(CN2CCCCCC2)nc(Nc2ccc(F)cc2)n1 -3.7%
Cc1ccc(CCNC(=O)CCS(=O)(=O)c2ccc(Br)cc2)cc1 28.3%
O=C(CCNS(=O)(=O)c1ccc(Br)cc1)NCCc1ccccc1 -1.9%
Cc1ccc(S(=O)(=O)CCC(=O)NC2CCCCC2)cc1 3.12%
Cc1ccc(S(=O)(=O)CCC(=O)NCCc2ccccc2)cc1 1.3%
COc1ccc(S(=O)(=O)CCC(=O)NCCc2ccc(S(N)(=O)=O)cc2)cc1 12.3%
COc1ccc(S(=O)(=O)CCC(=O)NC2CCCCC2)cc1 23.2%
CC(NS(=O)(=O)c1ccccc1)C(=O)Nc1ccc2c(c1)OCCO2 (stereo unspecified) 0.08%
CC(=O)NCCn1c(SCc2ccccc2F)nc2ccccc2c1=O -4.55%
O=C(CSc1nc2sc3c(c2c(=O)[nH]1)CCC3)NCCO -6.15%
O=C(Cc1ccccc1)Nc1ccccc1C(=O)Nc1ccccc1 9.21%
O=C(CC12CC3CC(CC(C3)C1)C2)NCc1ccccc1 0.11%
FC(F)(F)c1ccc2c(c1)NCC1CCCN21 (stereo unspecified) 32.5%
O=C1Nc2ccccc2N2CCCC12 (stereo unspecified) -3.06%
